The source holds several records for some structures; these can differ, active in one and inactive in another. Active and inactive are the calls of the source. The calls were made as follows: active = hit-call score of the fitted dose curve at least 0.9, where 1 is the maximum; inactive = score below 0.9.

The text below walks through data of PubChem BioAssay (EPA / NIEHS).

Read-out in experiment [1]: Collagen I, COL1A1 (gene 1277)
Nature of the experiment: BSK_hDFCGF_CollagenI: BioMAP Diversity Plus: hDFCGF Assay for Collagen I Biomarker Activity (AID 2284250). As to conditions: primary human foreskin fibroblasts. The method in brief: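 ELISA read-out of Collagen I in human dermal foreskin fibroblast cultures, 24 h after dosing. Gain of signal versus DMSO vehicle defines activity.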

Read-out in experiment [2]: Plasminogen activator inhibitor-1 (PAI1), SERPINE1 (gene 5054)
As to the kind of experiment: BSK_KF3CT_PAI1: BioMAP Diversity Plus: KF3CT Assay for Plasminogen activator inhibitor-1 (PAI1) Biomarker Activity (AID 2284252). The note with it: primary human keratinocytes with fibroblasts. In short, it runs like this:
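Keratinocyte + dermal fibroblast co-culture (human primary); 24 h post-dose; PAI-1 by ELISA; gain-of-signal fit vs DMSO control.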

Read-out in experiment [3]: Monocyte Chemoattractant Protein-1 (MCP1), CCL2 (gene 6347)
As to the kind of experiment: BSK_IMphg_MCP1: BioMAP Diversity Plus: IMphg Assay for Monocyte Chemoattractant Protein-1 (MCP1) Biomarker Activity (AID 2284253). As to conditions: primary human endothelial cells with macrophages. The method in brief:
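ELISA readout of MCP-1 at 24 hours in IMphg co-cultures of venular endothelial cells and macrophages, normalised to DMSO; parallel cultures stained with sulforhodamine B for overt cytotoxicity.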

Read-out in experiment [4]: Interleukin-8 (IL8), CXCL8 (gene 3576)
As to the kind of experiment: BSK_KF3CT_IL8: BioMAP Diversity Plus: KF3CT Assay for Interleukin-8 (IL8) Biomarker Activity (AID 2284254). As to conditions: primary human keratinocytes with fibroblasts. The method in brief:
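IL-8 read-out: ELISA, 24 h post-dose, human skin primary co-culture (keratinocytes + foreskin fibroblasts). DMSO = baseline; positive-direction fit.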

Read-out in experiment [5]: Macrophage Inflammatory Protein-1 Alpha (MIP1a), CCL3 (gene 6348)
Nature of the experiment: BSK_IMphg_MIP1a: BioMAP Diversity Plus: IMphg Assay for Macrophage Inflammatory Protein-1 Alpha (MIP1a) Biomarker Activity (AID 2284255). As to conditions: primary human endothelial cells with macrophages. The method in brief:
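MIP-1a protein levels were quantified by ELISA after 24 h treatment of human endothelial cell–macrophage co-cultures, compared with DMSO. Parallel cultures were fixed with TCA and stained with 0.1% SRB to gauge overt cytotoxicity.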

Read-out in experiment [6]: Plasminogen activator inhibitor-1 (PAI1), SERPINE1 (gene 5054)
Nature of the experiment: BSK_MyoF_PAI1: BioMAP Diversity Plus: MyoF Assay for Plasminogen activator inhibitor-1 (PAI1) Biomarker Activity (AID 2284256).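 As to outcome: PAI-1 protein level measured by ELISA in fibroblast cultures.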 As to conditions: primary human lung fibroblasts. The method in brief: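 MyoF lung fibroblasts, human primary; compound 24 h; PAI-1 ELISA; positive-direction fit vs DMSO baseline; parallel SRB total-protein staining for cytotoxicity.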

Read-out in a further experiment: CD69, CD69 (gene 969)
As to the kind of experiment: BSK_IMphg_CD69: BioMAP Diversity Plus: IMphg Assay for CD69 Biomarker Activity (AID 2284257). As to conditions: primary human endothelial cells with macrophages. In short, it runs like this:
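Readout is ELISA for CD69 in primary human venular endothelial cell/macrophage co-culture, taken at 24 h post-dosing. SRB staining of parallel cultures gauged overt cytotoxicity; signal increase versus DMSO defined activity.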

Read-out in experiment [7]: Eotaxin 3, CCL26 (gene 10344)
Nature of the experiment: BSK_BF4T_Eotaxin3: BioMAP Diversity Plus: BF4T Assay for Eotaxin 3 Biomarker Activity (AID 2284258). As to conditions: primary human bronchial epithelial cells with fibroblasts. In short, it runs like this: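 ELISA measurement of Eotaxin-3 after 24 h chemical exposure in a bronchial epithelial/dermal fibroblast co-culture, with DMSO as baseline. Parallel SRB staining (0.1% SRB after 10% TCA fixation, 560 nm) flagged overt cytotoxicity.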

Read-out in experiment [8]: Monocyte Chemoattractant Protein-1 (MCP1), CCL2 (gene 6347)
As to the kind of experiment: BSK_BF4T_MCP1: BioMAP Diversity Plus: BF4T Assay for Monocyte Chemoattractant Protein-1 (MCP1) Biomarker Activity (AID 2284259). The note with it: primary human bronchial epithelial cells with fibroblasts. The method in brief:
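MCP-1 ELISA readout taken 24 h after dosing in the BF4T system (bronchial epithelial cells plus dermal fibroblasts). Parallel SRB total-protein staining flagged cytotoxicity; DMSO served as baseline, positive fitting direction.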

Read-out in experiment [9]: Intercellular Adhesion Molecule 1 (ICAM1), ICAM1 (gene 3383)
Nature of the experiment: BSK_BF4T_ICAM1: BioMAP Diversity Plus: BF4T Assay for Intercellular Adhesion Molecule 1 (ICAM1) Biomarker Activity (AID 2284260). The note with it: primary human bronchial epithelial cells with fibroblasts. In short, it runs like this: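 ICAM-1 levels measured by ELISA after 24 h chemical treatment of bronchial epithelial cell/dermal fibroblast co-cultures, read against DMSO baseline. Overt cytotoxicity checked in parallel cultures by sulforhodamine B staining.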

Read-out in experiment [10]: Interleukin-8 (IL8), CXCL8 (gene 3576)
Nature of the experiment: BSK_MyoF_IL8: BioMAP Diversity Plus: MyoF Assay for Interleukin-8 (IL8) Biomarker Activity (AID 2284261). As to conditions: primary human lung fibroblasts. The method in brief: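 Lung fibroblasts (human primary) → chemical exposure → 24 h → IL-8 measured by ELISA. Signal increase scored versus DMSO control.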

Read-out in the next experiment: CD90, THY1 (gene 7070)
Nature of the experiment: BSK_BF4T_CD90: BioMAP Diversity Plus: BF4T Assay for CD90 Biomarker Activity (AID 2284262). The note with it: primary human bronchial epithelial cells with fibroblasts. The method in brief: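 CD90 levels by ELISA after 24 h treatment of human bronchial epithelial cell/dermal fibroblast cultures, analysed versus DMSO. Overt cytotoxicity checked in parallel cultures by sulforhodamine B staining.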

Read-out in experiment [11]: Interleukin-8 (IL8), CXCL8 (gene 3576)
As to the kind of experiment: BSK_BF4T_IL8: BioMAP Diversity Plus: BF4T Assay for Interleukin-8 (IL8) Biomarker Activity (AID 2284263). As to conditions: primary human bronchial epithelial cells with fibroblasts. In short, it runs like this:
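Human bronchial epithelial cells with dermal fibroblasts co-culture; IL-8 measured by ELISA 24 hours after dosing, fitted vs DMSO. Cytotoxicity tracked in parallel cultures by SRB total-protein staining.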

Read-out in experiment [12]: Interleukin-1 alpha (IL1a), IL1A (gene 3552)
As to the kind of experiment: BSK_BF4T_IL1a: BioMAP Diversity Plus: BF4T Assay for Interleukin-1 alpha (IL1a) Biomarker Activity (AID 2284264). The note with it: primary human bronchial epithelial cells with fibroblasts. The method in brief: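 ELISA read-out of IL-1α from bronchial epithelial cell/dermal fibroblast co-cultures 24 h after compound addition. Increases scored against DMSO negative control. Cytotoxicity monitored by sulforhodamine B staining of parallel cultures.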

Read-out in the next experiment: Decorin, DCN (gene 1634)
As to the kind of experiment: BSK_MyoF_Decorin: BioMAP Diversity Plus: MyoF Assay for Decorin Biomarker Activity (AID 2284265). As to conditions: primary human lung fibroblasts. In short, it runs like this: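 ELISA readout of decorin, 24 h post-dosing; primary human lung fibroblast (MyoF) culture; gain-of-signal fit vs DMSO baseline.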

Read-out in a further experiment: KRT18 (gene 3875)
As to the kind of experiment: BSK_BF4T_Keratin818: BioMAP Diversity Plus: BF4T Assay for Keratin 818 Biomarker Activity (AID 2284266). The note with it: primary human bronchial epithelial cells with fibroblasts. In short, it runs like this: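 Keratin 8/18 levels quantified by ELISA after 24 h chemical treatment of bronchial epithelial cell/dermal fibroblast co-cultures, fitted in positive direction relative to DMSO. Parallel SRB staining tracks overt cytotoxicity.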

Experiment [13] can be described thus: BSK_MyoF_SRB: Viability Assessment in the BioMAP Diversity Plus: MyoF Assay (AID 2284267).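 Also: total protein by SRB absorbance in parallel cultures as cytotoxicity measure.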 As to conditions: primary human lung fibroblasts. The method in brief:
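Lung fibroblast cultures, 24 h post-dose; fix 10% TCA, stain 0.1% SRB, read 560 nm. Signal = total protein as cytotoxicity measure; fitted relative to DMSO negative control.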

Read-out in experiment [14]: Matrix Metallopeptidase 1 (MMP1), MMP1 (gene 4312)
As to the kind of experiment: BSK_MyoF_MMP1: BioMAP Diversity Plus: MyoF Assay for Matrix Metallopeptidase 1 (MMP1) Biomarker Activity (AID 2284268). The note with it: primary human lung fibroblasts. In short, it runs like this:
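Cells: human lung fibroblasts. Exposure: 24 h chemical dosing. Detection: ELISA for MMP1. Analysis: upward fitting against DMSO negative control.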

Read-out in experiment [15]: TIMP metallopeptidase inhibitor 1 (TIMP1), TIMP1 (gene 7076)
As to the kind of experiment: BSK_MyoF_TIMP1: BioMAP Diversity Plus: MyoF Assay for TIMP metallopeptidase inhibitor 1 (TIMP1) Biomarker Activity (AID 2284269). As to conditions: primary human lung fibroblasts. In short, it runs like this: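 TIMP-1 levels were determined by ELISA in human lung fibroblasts treated for 24 h. DMSO served as negative control and baseline for upward curve fitting.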

As to `OCC(O)CC(F)(F)C(F)(F)C(F)(F)C(F)(F)C(F)(F)C(F)(F)C(F)(F)C(F)(F)F` (stereo unspecified), the result in experiment [1], in experiment [2], in [3], in experiment [4], in experiment [5] and in experiment [6] was inactive. Moreover, the outcome was “inactive” with CD69, CD69 (gene 969); “inactive” in [7]; “inactive” in [8]; “inactive” in [9]; “inactive” in experiment [10]; “inactive” in the experiment with CD90, THY1 (gene 7070). Moreover, the outcome in experiment [11] is “inactive”; in [12], “inactive”; with Decorin, DCN (gene 1634) it was “inactive”; in the experiment with KRT18 (gene 3875), “inactive”; in experiment [13] it was “inactive”; in experiment [14], “inactive”. Besides, the outcome in experiment [15] was inactive.
For `CC1=CC2C3C=CC(C3)C2C1C` (stereo unspecified), the outcome was “inactive” in experiment [6]; “inactive” in experiment [10]; “inactive” with Decorin, DCN (gene 1634); “inactive” in [13]; “inactive” in experiment [14]; “inactive” in [15].
Consider `COC(F)(C(F)F)C(F)(F)F` (stereo unspecified), for which the result in experiment [1], in [2], in [3], in [4], in [5] and in [6] was inactive. Moreover, the outcome in the experiment with CD69, CD69 (gene 969) was “inactive”; in [7], “inactive”; in [8], “inactive”; in experiment [9], “inactive”; in [10], “inactive”; with CD90, THY1 (gene 7070) it was “inactive”. Besides, the outcome in experiment [11] is “inactive”; in [12], “inactive”; with Decorin, DCN (gene 1634), “inactive”; with KRT18 (gene 3875) it was “inactive”; in experiment [13] it was “inactive”; in experiment [14], “inactive”. Besides, the outcome in [15] was inactive.
For the compound `O=C=Nc1cccc2c(N=C=O)cccc12`, the outcome in experiment [6] is “inactive”; in experiment [10], “inactive”; with Decorin, DCN (gene 1634), “inactive”; in experiment [13], “inactive”; in experiment [14], “inactive”; in experiment [15], “inactive”.
For the compound `CCOC(C=C(C)CCC=C(C)C)OCC`, the AC50 in [6] was 20 µM (active); with Decorin, DCN (gene 1634), 0.016 µM (active); in experiment [13] it was 30.4 µM (active); in experiment [14], 31.3 µM (active); in experiment [15] it was 3.97 µM (active). Moreover, in experiment [10], the result was inactive.
Take `O=C(O)C(F)(F)OC(F)(F)C(F)(F)OC(F)(F)C(F)(F)OC(F)(F)F`: the outcome in experiment [1], in [2], in experiment [3], in [4], in experiment [5] and in experiment [6] was inactive. In addition, the outcome in the experiment with CD69, CD69 (gene 969) is “inactive”; in experiment [7], “inactive”; in experiment [8], “inactive”; in experiment [9], “inactive”; in experiment [10], “inactive”; with CD90, THY1 (gene 7070) it was “inactive”. For the same compound, the outcome in [11] was “inactive”; in experiment [12], “inactive”; with Decorin, DCN (gene 1634), “inactive”; with KRT18 (gene 3875), “inactive”; in experiment [13], “inactive”; in experiment [14] it was “inactive”. Besides, in [15], the result was inactive. In addition, the AC50 in experiment [15] was 6.35 µM (active).

Usually AC50 stands for the midpoint of the concentration-response curve, whichever way the signal moves.
